# Records with an inconclusive call do not appear. Unmarked numbers belong to inactive results. Activity calls are given as the source filed them. Calls follow the shape of the dose curve; as a rule, active = well fitted inhibition curve with a large enough effect; inconclusive = small, poorly fitted or top-dose-only effect; inactive = flat fitted curve, though single readings scatter.
# Key:
# Assay in all cases: Cytotoxic Profiling of Annotated Libraries Using Quantitative High-Throughput Screening (AID 1296008); also: nearly all actives have a fitted effect of over 60% in size
# Settings in all cases: Five cell lines viability, CellTiter-Glo ATP luminescence, 48-72 h; max response: hits give low values
# CRL-7250 = system: CRL-7250
# In short: (§1)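 Cytotoxicity was measured as CellTiter-Glo ATP luminescence, read after 10 min at room temperature. Compound treatment of the cells lasted 48 or 72 hr at 37 degrees Celsius in a qHTS format.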
# HEK293 = system: HEK293
# In short: as §1
# HaCat = system: HaCat
# In short: as §1
# KB-3-1 = system: KB-3-1
# In short: as §1
# NIH3T3 = system: NIH3T3
# In short: as §1
# % is scaled to controls: 0 for no effect and ±100 for the full control effect; potency is read from the fitted curve at half-maximal effect.
smiles,measurement,setting,value
CC(=O)NCC1CN(c2ccc(-c3ccc(CNCc4cn[nH]n4)cc3)c(F)c2)C(=O)O1 (stereo not given),max response,CRL-7250,0.231%
same,Potency,HEK293,1.3 µM (active)
same,max response,HaCat,1.71%
same,max response,KB-3-1,-15.8%
same,outcome,NIH3T3,inactive
CC1CCC23COC(=O)C2=CC(O)CC3C1(C)CCc1ccoc1 (stereo not given),max response,CRL-7250,1.42%
same,outcome,HEK293,inactive
same,max response,HaCat,-3.63%
same,max response,KB-3-1,-2.5%
same,max response,NIH3T3,-7.2%
CC(C)(O)C1CC=C(C(=O)OC[C@H]2O[C@@H](OC(=O)C3=CCC(C(C)(C)O)CC3)[C@H](O)[C@@H](O)[C@@H]2O)CC1 (stereo not given in full),max response,CRL-7250,3.51%
same,max response,HEK293,1.77%
same,outcome,HaCat,inactive
same,max response,KB-3-1,9.42%
same,outcome,NIH3T3,inactive
CC[C@H]1OC(=O)[C@H](C)C(=O)[C@H](C)[C@@H](OC2O[C@H](C)C[C@H](N(C)C)[C@H]2O)[C@@H](C)C[C@@H](C)C(=O)/C=C/[C@]1(C)O (stereo not given in full),max response,CRL-7250,-0.333%
same,max response,HEK293,-11.3%
same,outcome,HaCat,inactive
same,max response,KB-3-1,7.73%
same,outcome,NIH3T3,inactive
C/C=C/C=C/C1=C2C(=O)C3(C)C4C(C(=O)CC(O)/C=C/C)=C(O1)C1(C)C2C2(C)OC1(O)C4(C)OC23O (stereo not given),outcome,CRL-7250,inactive
same,max response,HEK293,-2.55%
same,outcome,HaCat,inactive
same,max response,KB-3-1,3.96%
same,outcome,NIH3T3,inactive
O=C(O)[C@H](Cc1ccccc1)Oc1ccc(-c2ccccc2)cc1,max response,CRL-7250,-13.4%
same,max response,HEK293,4.06%
same,max response,HaCat,-11.4%
same,outcome,KB-3-1,inactive
same,outcome,NIH3T3,inactive
C=CCc1cc(OC)c(OC(C)C(O)c2ccc(O)c(OC)c2)c(OC)c1 (stereo not given),max response,CRL-7250,-6.23%
same,max response,HEK293,0.874%
same,outcome,HaCat,inactive
same,max response,KB-3-1,-7.75%
same,max response,NIH3T3,-6.43%
COc1cc(CO)ccc1O[C@@H]1O[C@H](CO)[C@@H](O)[C@H](O)[C@H]1O,max response,CRL-7250,-0.424%
same,max response,HEK293,-18.7%
same,outcome,HaCat,inactive
same,max response,KB-3-1,5.53%
same,outcome,NIH3T3,inactive
CC(C)[C@@](O)(c1ccc2cc(OC(F)F)c(OC(F)F)cc2c1)c1cn[nH]n1,max response,CRL-7250,-0.82%
same,max response,HEK293,-10.2%
same,max response,HaCat,-0.148%
same,max response,KB-3-1,5.26%
same,outcome,NIH3T3,inactive
COC(=O)[C@H](Cc1ccc([N+](=O)[O-])cc1)NC(=O)c1cccc2ccccc12,max response,CRL-7250,-4.16%
same,outcome,HEK293,inactive
same,max response,HaCat,-4.67%
same,outcome,KB-3-1,inactive
same,max response,NIH3T3,-1.76%
NC(=O)NCCCC(NC(=O)Cc1ccccc1)C(=O)O (stereo not given),outcome,CRL-7250,inactive
same,max response,HEK293,-0.44%
same,outcome,HaCat,inactive
same,max response,KB-3-1,3.03%
same,max response,NIH3T3,3.99%
COc1cc(C)c(C(=O)OC2C(C)OC(OC3CCC(C)C4C3C=C(C)C3/C(C)=C\CC/C(C)=C/C5(C)C=C(C(=O)O)C(C)CC56OC(=O)/C(=C(\O)C34C)C6=O)C(O)C2O)c(OC)c1 (stereo not given),outcome,CRL-7250,inactive
same,max response,HEK293,-1.11%
same,outcome,HaCat,inactive
same,max response,KB-3-1,-3.91%
same,outcome,NIH3T3,inactive
CCC1(O)CC2c3cc(OC)c(OC)cc3CCN2CC1CC(C)C (stereo not given),max response,CRL-7250,-19.7%
same,max response,HEK293,0.903%
same,max response,HaCat,-10.4%
same,max response,KB-3-1,7.48%
same,outcome,NIH3T3,inactive
C[C@H]1CC[C@H]2[C@@H](C=C[C@@](C)(O)[C@]2(C)C(=O)CCO)C1,outcome,CRL-7250,inactive
same,max response,HEK293,4.9%
same,outcome,HaCat,inactive
same,max response,KB-3-1,5.8%
same,outcome,NIH3T3,inactive
COC(=O)[C@H](O)[C@H]1C(C)(C)[C@H](OC(C)=O)[C@@]2(O)C(=O)[C@]1(C)C1CC[C@]3(C)C(CC(=O)O[C@H]3c3ccoc3)[C@]13O[C@@H]32 (stereo not given in full),outcome,CRL-7250,inactive
same,max response,HEK293,-3.86%
same,max response,HaCat,4.44%
same,max response,KB-3-1,-6.4%
same,outcome,NIH3T3,inactive
CCOc1nc2c(N)ncnc2n1CC,outcome,CRL-7250,inactive
same,max response,HEK293,3.9%
same,outcome,HaCat,inactive
same,max response,KB-3-1,5.09%
same,max response,NIH3T3,3.41%
O=C(/C=C/N1C[C@@H]2C[C@@H]1CN2c1ccccn1)c1ccccc1O,outcome,CRL-7250,inactive
same,max response,HEK293,4.78%
same,max response,HaCat,3.55%
same,outcome,KB-3-1,inactive
same,outcome,NIH3T3,inactive
CC(=O)Nc1cccc2c1c(Sc1ccc(Cl)cc1)c(C)n2CC(=O)O,max response,CRL-7250,-5.82%
same,max response,HEK293,1.56%
same,max response,HaCat,-2.39%
same,max response,KB-3-1,-3.16%
same,outcome,NIH3T3,inactive
CC[C@@H](Nc1c(Nc2cccc(C(=O)N(C)C)c2O)c(=O)c1=O)c1ccc(C)o1,outcome,CRL-7250,inactive
same,max response,HEK293,0.867%
same,max response,HaCat,-4.91%
same,outcome,KB-3-1,inactive
same,outcome,NIH3T3,inactive
Cc1ccc(-c2c(-c3nn(C)c4ncnc(N5CCC(N6CCCCC6)C5)c34)cnn2C)cc1 (stereo not given),outcome,CRL-7250,inactive
same,max response,HEK293,-1.32%
same,outcome,HaCat,inactive
same,outcome,KB-3-1,inactive
same,max response,NIH3T3,4.76%
O=C1NC(=O)/C(=C/c2cccc(C(F)(F)F)c2)S1,outcome,CRL-7250,inactive
same,outcome,HEK293,inactive
same,max response,HaCat,3.45%
same,max response,KB-3-1,-2.21%
same,max response,NIH3T3,4.34%
CC1(C)CC[C@]2(C(=O)O[C@@H]3O[C@H](CO)[C@@H](O)[C@H](O)[C@H]3O)CC[C@]3(C)C(=CCC4[C@@]5(C)CC[C@H](O[C@@H]6O[C@H](C(=O)O)[C@@H](O)[C@H](O)[C@H]6OC6OC(CO)C(O)C(O)C6O)C(C)(C)C5CC[C@]43C)[C@@H]2C1 (stereo not given in full),max response,CRL-7250,3.56%
same,max response,HEK293,-12.1%
same,outcome,HaCat,inactive
same,outcome,KB-3-1,inactive
same,outcome,NIH3T3,inactive
C=C1C[C@@]2(O)O[C@@]3(C[C@H]2C(C)C)[C@@H](C)CC[C@@H]13,outcome,CRL-7250,inactive
same,max response,HEK293,-11.6%
same,max response,HaCat,-13.2%
same,max response,KB-3-1,9.57%
same,outcome,NIH3T3,inactive
C/C=C/C(=O)OC1/C=C/C(O)C(OC(C)=O)CCC(=O)OC1C (stereo not given),max response,CRL-7250,-1.17%
same,max response,HEK293,3.73%
same,outcome,HaCat,inactive
same,max response,KB-3-1,-2.1%
same,outcome,NIH3T3,inactive
C=C1C[C@]23C[C@@]1(O)CC[C@H]2[C@@]12C=C[C@H](O)[C@@](C)(C(=O)O1)[C@H]2[C@@H]3C(=O)O,max response,CRL-7250,0.765%
same,max response,HEK293,-0.839%
same,outcome,HaCat,inactive
same,max response,KB-3-1,7.38%
same,max response,NIH3T3,2.3%
